TMEM16A act = activates or potentiates the mouse TMEM16A chloride channel; Q8BHY3; HEK293 TMEM16A/YFP-H148Q/I152L, iodide quench fluorescence; hits give low values; B-score at 10 µM; actives 0.3% (n = 340,000);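 active = fluorescence-ratio B-score plate-corrected deviation score at least 3 library SD below zero, with starting fluorescence score within 5 deviations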;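 also: channel opened by trigger with iodide after compound preincubation; score built on the fluorescence ratio of max minus min over baseline; more negative score means more quench and so TMEM16A activation or potentiation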
Target sequence (Q8BHY3 whole entry, looked up): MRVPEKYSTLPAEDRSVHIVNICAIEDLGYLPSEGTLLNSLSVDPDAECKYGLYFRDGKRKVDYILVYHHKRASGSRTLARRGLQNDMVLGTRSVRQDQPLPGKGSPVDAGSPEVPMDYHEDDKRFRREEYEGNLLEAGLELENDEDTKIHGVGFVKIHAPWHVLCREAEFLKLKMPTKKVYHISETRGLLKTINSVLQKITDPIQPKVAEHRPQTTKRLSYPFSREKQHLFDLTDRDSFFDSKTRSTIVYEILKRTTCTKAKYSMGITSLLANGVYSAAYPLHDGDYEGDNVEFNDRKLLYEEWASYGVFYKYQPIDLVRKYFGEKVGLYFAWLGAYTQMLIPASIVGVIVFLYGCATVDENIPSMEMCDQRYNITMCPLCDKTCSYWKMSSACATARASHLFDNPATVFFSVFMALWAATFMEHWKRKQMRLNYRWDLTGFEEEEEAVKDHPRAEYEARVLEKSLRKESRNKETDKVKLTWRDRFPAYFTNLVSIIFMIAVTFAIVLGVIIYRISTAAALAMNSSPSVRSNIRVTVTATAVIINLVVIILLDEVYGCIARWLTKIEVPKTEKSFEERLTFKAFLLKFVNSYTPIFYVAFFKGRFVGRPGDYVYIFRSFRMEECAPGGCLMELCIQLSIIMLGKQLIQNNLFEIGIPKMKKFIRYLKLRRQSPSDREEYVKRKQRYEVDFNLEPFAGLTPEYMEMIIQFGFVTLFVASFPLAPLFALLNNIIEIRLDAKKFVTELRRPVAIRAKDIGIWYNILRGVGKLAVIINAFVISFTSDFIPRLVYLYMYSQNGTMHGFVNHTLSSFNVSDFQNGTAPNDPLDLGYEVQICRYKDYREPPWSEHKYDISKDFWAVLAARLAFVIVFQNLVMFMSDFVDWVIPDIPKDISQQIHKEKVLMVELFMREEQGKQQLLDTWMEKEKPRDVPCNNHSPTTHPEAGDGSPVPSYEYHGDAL
ANO1 block = mouse TMEM16A channel inhibition, primary screen. AID 588511. Q8BHY3. HEK293 TMEM16A/YFP iodide influx fluorescence, ionomycin. normalized B-score (activity score, 25-100; higher = stronger inhibition) at 10 µM. actives 1.2% (n = 310,000);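 active = ratio plate-corrected score three or more library SD toward inhibition, starting fluorescence score within five deviations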;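 also: score derived from kinetic fluorescence span divided by baseline fluorescence per well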
CHO-K1 Ca ag = counter-screen for M1 agonists: effect in parental CHO-K1 cells; Fluo-8 calcium fluorescence; scaled to maximal ATP response, vehicle zero; activation, % at 3 µM; actives 0.48% (n = 360,000); AID 602248; in the data active = activation above about 15%;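 also: untransfected CHO-K1 host cells lacking M1 receptor as counterscreen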
NTR1 agonist = NTR1 (human) agonism; activation, % at 20 µM; NTR1-U2OS beta-arrestin-GFP spot imaging, agonist mode; actives 0.17% (n = 330,000);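 active = activation at or above 40% of the spot to cytoplasm intensity ratio, with at least 20 cells analyzed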;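 also: 0% = DMSO without peptide and 100% = 100 nM NTR1 peptide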
CHO-K1 Ca antag = M1 antagonist counterscreen hit in parental CHO-K1 cells; ATP-induced calcium, Fluo-8 fluorescence; actives 0.6% (n = 360,000); AID 602250; inhibition, % at 3 µM;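 active = inhibition above a per-plate cutoff, the plate's mean sample inhibition plus 3 SD, cut at about 24% in these data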;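 also: 0% = DMSO plus EC80 ATP and 100% = DMSO alone without ATP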
M1 PAM parental = nonselective activator or artifact in parental CHO-K1 calcium assay; ATP EC20, Fluo-8 calcium fluorescence; 0% at ATP EC20, 100% at ATP max; activation, % at 3 µM; actives 0.02% (n = 360,000);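 active = activation above the run cutoff, the mean activation of all test compounds plus 3 SD, cut at about 40% in these data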;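 also: peak over basal fluorescence ratio in a 140 s read after ATP addition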
An asterisk follows results filed as active; i = inactive; · = no result shown. Compounds with a hit are over-represented: about 2.2% of the library has one in this group of screens.

SMILES	TMEM16A act	ANO1 block	CHO-K1 Ca ag	NTR1 agonist	CHO-K1 Ca antag	M1 PAM parental
CCN(Cc1ccccc1)C(c1ccncc1)c1nnnn1C(C)(C)C (stereo unspecified)	i	i	-1	0	8	-16
COc1ccc(S(=O)(=O)N(CC(=O)NCC2CCCO2)c2ccc(F)cc2)cc1OC (stereo unspecified)	i	i	1	-1	26*	-6
CC1CN(C(=O)COC(=O)c2cc(=O)[nH]c3ccccc23)CC(C)O1 (stereo unspecified)	·	·	0	·	10	3
O=S(=O)(c1ccc(Cl)cc1)N1CCC(O)(CN2CCN(Cc3ccccc3)CC2)CC1	i	i	4	-1	3	6
COc1ccc(NC(=O)c2ccc(COc3ccccc3)o2)c(OC)c1	i	i	2	1	-14	42*
O=C(NCc1ccccc1)OC1CC2CC1[C@H]1CCCCN1C2=O (stereo partly specified)	·	·	0	·	-3	6
COc1ccc(S(=O)(=O)N2CCOCC2)cc1NC(=O)CNC(=O)c1cccs1	i	·	0	-2	-14	11
O=[N+]([O-])c1ccc(NC(=S)NCCc2ccc(F)cc2)cc1	-4.9*	100*	12	7	38*	-7
COCOc1cccc(CN2CCC2(C)C(=O)Nc2ccc(OC)c(OC)c2)c1 (stereo unspecified)	·	·	3	·	-20	16
Cc1ccc(NS(=O)(=O)c2ccc(C(=O)OCC(=O)Nc3cc(C)on3)cc2)cc1	i	·	19*	·	2	24
COc1cccc(CN(C)C(=O)CSCC(=O)Nc2cccc(C)c2)c1OC	i	·	2	2	-12	9
COc1ccc(OC)c(NC(=O)Nc2ccc(Cl)cc2)c1	i	i	1	5	8	-12
C[C@@H]1CN([C@@H](C)CO)C(=O)CCCn2nncc2CO[C@H]1CN(C)C(=O)Nc1ccc(-c2cccs2)cc1	·	·	0	·	-3	-1
Cc1ccc(S(=O)(=O)N[C@H](C(=O)OCC(=O)NC(=O)c2cccn2C)C(C)C)cc1	i	·	2	·	-4	-3
O=C(Cc1ccccc1[N+](=O)[O-])Nc1ccc2c(c1)OCCO2	i	i	0	0	-5	19
C=CCn1c(-c2ccc(OC)cc2)csc1=Nc1c(C)n(C)n(-c2ccccc2)c1=O	i	i	3	1	-13	20
CC(=O)c1sc(Nc2nc3ccc(F)cc3s2)nc1C	i	25*	3	0	8	-13
CC(NC(=O)c1cc2c(=O)n(C)c3ccccc3c2n1C)c1ccc2c(c1)OCCO2 (stereo unspecified)	i	i	1	5	5	-8
COc1ccc(C(=O)Nc2c3c(nn2-c2ccc(Cl)cc2)CS(=O)(=O)C3)cc1	i	i	1	4	-13	-2
O=C(NCc1cccnc1)c1csc([C@H]2C[C@H](O)[C@@H](CO)O2)n1	·	·	0	·	-2	-4
O=[N+]([O-])c1cc(-n2cnnn2)ccc1N1CCC(Cc2ccccc2)CC1	i	i	0	9	25*	-3
Oc1ccc(Cl)cc1C=Nc1ccc2c3c(cccc13)CC2	i	i	44*	3	32*	2
COc1ccc(N2CCN(C(=O)COC(=O)c3oc4ccc(OC)cc4c3C)CC2)cc1	i	i	16*	2	5	-9
C=CCN1C(=NC(=O)CCCC(=O)O)SC2CS(=O)(=O)CC21 (stereo unspecified)	i	i	0	-2	28*	-7
Cc1cc(C)cc(NC(=O)Nc2ccc(-n3ccc(C(F)(F)F)n3)cc2)c1	i	i	3	5	14	-13
SMILES	TMEM16A act	ANO1 block	CHO-K1 Ca ag	NTR1 agonist	CHO-K1 Ca antag	M1 PAM parental
CC(=O)c1c(C)[nH]c(C(=O)Nc2cccc(C#N)c2)c1C	i	i	8	1	-10	-6
Cc1ccc(C2C(C#N)=C(N)Oc3cc(N)ccc32)cc1 (stereo unspecified)	i	i	2	1	-14	20
COC(=O)c1c[nH]c(=S)n1Cc1ccccc1	-5.4*	·	1	·	-12	2
CC1=C(C(=O)N(C)C)CC(CC(=O)NCCCN(C)C)C(=O)N1CCCN1CCCC1=O (stereo unspecified)	·	·	0	·	0	1
CCN(CC)c1ccc(/C=C/c2ccc3ccc(OC)cc3[n+]2CC)cc1	i	i	11	6	57*	-25
NNC(=O)CN1CCN(c2ncc(C(F)(F)F)cc2Cl)CC1	i	i	3	0	-2	11
CN1CCN(C2CCCCC2NS(=O)(=O)c2ccc(Cl)cc2)CC1 (stereo unspecified)	i	i	0	-1	3	-5
O=C(OCn1nnc2ccccc2c1=O)c1cccnc1Cl	i	100*	2	-1	-5	19
COc1ccc(NC(=S)NC(NC(=O)c2cccc3ccccc23)C(Cl)(Cl)Cl)c([N+](=O)[O-])c1 (stereo unspecified)	-7.4*	i	2	13	-18	12
COC(=O)[C@@]12CCCCN1[C@H](c1ccc(SC3CCCCC3)cc1)[C@@H]1C(=O)N(C)C(=O)[C@@H]12	-7.9*	i	0	7	-21	28
Cc1ccc(/C(N)=N/OC(=O)CSc2ccccc2)cc1	i	i	1	2	2	8
C=CCOc1ccc(C2C(C(=O)c3ccco3)=C(O)C(=O)N2c2nnc(C)s2)cc1 (stereo unspecified)	-8.9*	i	2	1	-1	-1
CC(C)Oc1cccc(NC(=O)C2(C)CCCN2C(=O)C(C)C)c1 (stereo unspecified)	·	·	1	·	-6	18
COC(=O)c1ccc(CN2C(=O)NC(Cc3c[nH]c4ccccc34)C2=O)cc1 (stereo unspecified)	i	i	15*	0	0	-5
COc1ccccc1CCNCc1ccc(OC)c(OCc2ccccc2)c1	i	i	20*	5	-17	-6
Cc1cc(/C=N/NC(=O)c2ccc(O)cc2)c(C)n1C1CC1	i	i	0	0	28*	-13
CCN(CC)c1ccc(CNc2nc3ccccc3n2CCN2CCCCC2)cc1	i	100*	8	10	23	-14
Cc1ccc([C@@H]2CC=C(C(=O)O)[C@H](c3ccccc3F)N2S(=O)(=O)c2ccc(C)cc2)cc1	-24*	i	1	15	-25	25
O=C(COc1ccc([N+](=O)[O-])cc1)NC(=O)NC1CCS(=O)(=O)C1 (stereo unspecified)	i	·	0	0	5	8
COc1cc(C(=O)O/N=C2/C=C(C)C(=O)C=C2C)cc(OC)c1OC	i	i	0	-2	18	-10
c1ccc(Nc2nc(-c3ccccc3)ns2)cc1	-8.9*	i	0	1	9	7
CCN1CCN(S(=O)(=O)c2ccc(S(=O)(=O)N(CC)Cc3ccccc3)cc2)CC1	i	i	22*	-1	6	10
